# Results from PubChem BioAssay (NCI).
# About 83,000 compounds went through this panel and 20% of them were active in at least one assay; those are over-represented in the sample as a whole.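 For each line, cells grew in 96-well plates with the test compound present at a single concentration for 48 hours.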 Active and inactive are the calls of the source. Rule for the calls: active = growth percent below 10; inactive = the rest.
# System: SN12C renal
# Experiment: NCI-60 one-dose screen, 48 h (100 = growth as untreated, 0 = no growth, -100 = all killed)
# Settings: 10 µM unless noted
row,SMILES,growth
1,NS(=O)(=O)c1ccc(Nc2nc(N/N=C/c3ccc(F)cc3)nc(Nc3ccccc3)n2)cc1,50.3% (inactive)
2,COc1ccc(-c2cc(-c3ccc(Cl)cc3)nc3nc(N)nn23)cc1,97.6% (inactive)
3,COc1ccc(Cn2cc3c(c2-c2cc(OC)c(OC)c(OC)c2)CCCc2cnoc2-3)cc1,36.3% (inactive)
4,CN(c1ccc(F)cc1)S(=O)(=O)c1ccc(-c2cnc(C3CC3)o2)cc1,37.3% (inactive)
5,COC[C@]12CC[C@@H](C)[C@H](C)[C@H]1C1=CC[C@@H]3[C@@]4(C)CCCNC(C)(C)[C@@H]4CC[C@@]3(C)[C@]1(C)CC2,23.2% (inactive)
6,C=C(C)[C@@H]1CC[C@]2(C(=O)ON)CC[C@]3(C)[C@H](CC[C@@H]4[C@@]5(C)C/C(=C/c6ccc(Br)cc6)C(=O)C(C)(C)[C@@H]5CC[C@]43C)[C@@H]12,71.5% (inactive)
7,CN(c1ccc(Br)cc1)S(=O)(=O)c1ccc(-c2cnc(C3CC3)o2)cc1,30.2% (inactive)
8,CCCCCCNC(=O)Oc1ccc(/C(=C(\C)c2ccc(Cl)cc2)c2ccc(OCCN(C)C)cc2)cc1,69.9% (inactive)
9,C=C(C)[C@@H]1CC[C@]2(COS(C)(=O)=O)CC[C@]3(C)[C@H](CC[C@@H]4[C@@]5(C)CCCNC(C)(C)[C@@H]5CC[C@]43C)[C@@H]12,76% (inactive)
10,O=C(NNc1nc2cc(F)ccc2n2cncc12)c1cnccn1,34.2% (inactive)
11,CN1CCN(c2ccc3c(C(N)=O)c(NC(=O)c4ccc(C(C)(C)C)cc4)sc3c2)CC1,90% (inactive)
12,NC(=O)C(=Cc1ccc(Cl)cc1)C(N)=O,45.3% (inactive)
13,CCN1C(=O)N(CC)C2SC(N/N=C/C=C/c3ccccc3OC)=NC21 (centres undefined),28.6% (inactive)
14,CC(=O)C1=NN(c2ccc(Cl)cc2)C(=O)CN1C,102% (inactive)
15,CCOC(=O)c1c(NCC(=O)Nc2ccc(Br)cc2)sc2c1CCCC2,18.2% (inactive)
16,CN1CCN(c2ccc3c(c2)nc(NNC(=O)c2ccncn2)c2cccn23)CC1,29.1% (inactive)
17,CCOc1c(C#N)c(Nc2ccc(S(N)(=O)=O)cc2)c(C#N)c2nnc(C)n12,98.1% (inactive)

row,SMILES,growth
1,O=c1[nH]c(CNc2ccc(NCc3c(-c4ccccc4)no[n+]3[O-])cc2)nc2c1cnn2-c1ccccc1,78.9% (inactive)
2,C#CCOc1ccc(C(Nc2ccc(Cl)cc2)c2nnnn2C2CCCCC2)cc1 (centres undefined),85.9% (inactive)
3,COc1cc(/C=N/Nc2ccnc3cc(Cl)ccc23)cc(OC)c1O,-64.7% (active)
4,COc1cc(C(=O)C[n+]2ccc3ccccc3c2)cc(OC)c1OC,90.4% (inactive)
5,Cc1ccc(NC(=O)c2ccc(CN3CCN(C)CC3)c(I)c2)cc1Oc1ccc(-c2[nH]nc3ncnc(N)c23)cc1,90% (inactive)
6,COc1ccc(Cn2cc3c(c2-c2ccccc2)CCCc2cnoc2-3)cc1,79.8% (inactive)
7,N#Cc1c(NC(=O)c2ccc(F)c(Cl)c2)sc2c1CCC(=O)C2,4.43% (active)
8,c1ccc(-c2c(-c3ccccc3)[n+](Cc3ccc4ccccc4c3)c(-c3ccccc3)n2Cc2ccc3ccccc3c2)cc1,-91.7% (active)
9,CCOC(=O)C1=C(C)N=C2Sc3ccccc3N2C1c1ccccc1 (centres undefined),93.4% (inactive)
10,CCn1c2ccc(/C=N/NS(=O)(=O)CCN(C)C)cc2c2cc(/C=N/NS(=O)(=O)CCN(C)C)ccc21,99.3% (inactive)
11,Cn1cc2c(c1)-c1c(sc3nc(-c4ccc(NC(=O)Nc5cc(C(C)(C)C)on5)cc4)cn13)CC2,59.9% (inactive)
12,CCOC(=O)c1c(NC(=O)c2ccc(C(C)(C)C)cc2)sc2cc(OCCN3CCCCC3)ccc12,78.1% (inactive)
13,COc1ccccc1/C=C/C=N/NC1=NC2C(S1)N(C)C(=O)N2c1ccccc1 (centres undefined),20.6% (inactive)
14,CC1(C)CC[C@]2(C(=O)O)CC[C@]3(C)C(=CCC4[C@@]5(C)C[C@@H](O)[C@@H]6OC(c7cccc([N+](=O)[O-])c7)OC[C@@]6(C)C5CC[C@]43C)C2C1 (some centres undefined),62% (inactive)
15,CN(C)c1ncc(/C=C2\SC(=S)N(Cc3ccccc3Cl)C2=O)s1,68.7% (inactive)
16,O=C(/C=C1\C=CN(CCCCO)c2ccccc21)n1ccc2ccccc21,98.7% (inactive)
17,C#C[C@]1(O)CC[C@H]2[C@@H]3CC=C4c5sc(Nc6nc(C)cc(OC)n6)nc5CC[C@]4(C)[C@H]3CC[C@@]21C,73% (inactive)
